High-throughput results: PubChem, several laboratories
Shown are actives, neighbours in structure and some others; about 3.6% of the full set was active somewhere.
KKLEB tox – CF airway cell cytotoxicity counter-screen | KKLEB CF airway cells viability, ATPlite luminescence, overnight; hits give low values; cells stimulated with P. aeruginosa culture filtrate | activity change (cytotoxicity), % at 5 µM | 360,000 compounds, 0.36% hits | AID 602141;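 active means corrected activity change at or below -50% at 5 µM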
CF NFkB block – inhibitors of cystic fibrosis induced NF-kB. 360,000 compounds, 0.86% hits. AID 588850. inhibition, % at 5 µM. KKLEB NF-kB-GFP reporter, PAF-induced, GFP fluorescence overnight;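 active means at least 50% inhibition at 5 µM, scaled per plate between neutral and stimulator controls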;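 further: PAF is a Pseudomonas aeruginosa culture filtrate used as stimulus; plate controls were PAF-stimulated DMSO wells for no effect and unstimulated DMSO wells for full effect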
Mdm2 MdmX PPI – human Mdm2/MdmX binding inhibition | inhibition, % at 8 µM | O15151+Q00987 | SaOS-2 split-luciferase Mdm2/MdmX complementation, luminescence | 330,000 compounds, 3% hits;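 active means inhibition of at least 50% at 8 µM in the primary screen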
Peg3 prom inh – reduces Peg3 promoter-driven luciferase expression in HeLa. HeLa PEG-Prom luciferase reporter, luminescence, overnight. inhibition, % at 20 µM. 360,000 compounds, 1.7% hits. AID 588405;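 active means inhibition of at least 50% at 20 µM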
HSP90 inh – inhibitors of HSP90 luciferase refolding in rabbit reticulocyte lysate; luciferase refolding luminescence, 3 h; inhibition, % at 5.6 µM; 290,000 compounds, 0.91% hits;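 active means inhibition above the screen-wide mean plus 3 SD, computed separately per campaign, cut at about 16% in these data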;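 further: 0% = DMSO wells and 100% = 60 µM geldanamycin wells; inhibitors lower the luminescence because luciferase stays unfolded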
LGR2 inh – Drosophila LGR2 receptor signaling inhibition | HEK293 LGR2, CRE-luciferase, bursicon-stimulated, 4 h | AID 720647 | 380,000 compounds, 0.35% hits | inhibition, % at 9.99 µM;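 active means drop in luminescence signal, shown as inhibition above about 50% in the replicate tests, limit read from the data, passing the limit was not always enough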;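 further: agonist challenge used bursicon conditioned medium at about half maximal strength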
Mdm2 MdmX conf – human Mdm2/MdmX binding inhibition, confirmed; shares compounds with Mdm2 MdmX PPI; luminescent assay; inhibition, % at 8 µM; 10,000 compounds, 55% hits; AID 489028; in the data active means inhibition above about 40%
Full FLuc ctr – counter-screen for Mdm2/MdmX inhibitors: full-length luciferase; shares compounds with Mdm2 MdmX PPI; SaOS-2 full-length luciferase counterscreen, luminescence; inhibition, % at 8 µM; 6,200 compounds, 77% hits;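 active means mean inhibition at 8 µM reaching about 37%, which flags the compound as non-specific, limit read from the data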;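 further: p53-null SaOS-2 cells with luciferase driven by a doxycycline-inducible promoter; compound on cells about two nights before reading with doxycycline added after day one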
An asterisk follows results filed as active.

`Cc1ccc(C)c(CSc2nc3[nH]ncc3c(=O)[nH]2)c1` gave KKLEB tox -20, CF NFkB block 41, Mdm2 MdmX PPI 56*, Peg3 prom inh 17, HSP90 inh -1, LGR2 inh 6, Mdm2 MdmX conf 68* and Full FLuc ctr 48*.
CCCCn1c(SCc2c(C)noc2C)nc2cc(S(N)(=O)=O)ccc21 was read as KKLEB tox -6, CF NFkB block -89, Mdm2 MdmX PPI 75*, Peg3 prom inh -16, HSP90 inh 9, LGR2 inh -2, Mdm2 MdmX conf 60* and Full FLuc ctr 62*.
COc1ccc(NC(=O)N[C@H]2CC[C@@H](CCn3cc(-c4ccc(F)cc4)nn3)O[C@H]2CO)cc1 was read as LGR2 inh -10.
Screening COC(=O)CCS(=O)(=O)c1nc(-c2ccccc2)cc(C(F)(F)F)n1 returned KKLEB tox -60*, CF NFkB block 87*, Mdm2 MdmX PPI 84*, Peg3 prom inh 107*, HSP90 inh 1, Mdm2 MdmX conf 100* and Full FLuc ctr 51*.
O=C(N/N=C/c1ccc(O)c2ncccc12)c1cccc(Br)c1 was read as KKLEB tox -12, CF NFkB block 32, Mdm2 MdmX PPI 87*, Peg3 prom inh 8, HSP90 inh 2, LGR2 inh 0, Mdm2 MdmX conf 55* and Full FLuc ctr 32.
O=C(/C=C/NNC(=O)c1ccccc1O)c1ccccc1 was read as KKLEB tox 2, CF NFkB block -1, Mdm2 MdmX PPI 57*, Peg3 prom inh -9, HSP90 inh 5, LGR2 inh -10 and Mdm2 MdmX conf 13.
COc1ccc(-n2nc(C(=O)NCC(=O)Nc3cccc(Cl)c3)c3ccccc3c2=O)cc1OC was read as KKLEB tox -8, CF NFkB block 10, Mdm2 MdmX PPI 80*, Peg3 prom inh 33, HSP90 inh 2, LGR2 inh 13, Mdm2 MdmX conf 48* and Full FLuc ctr 37*.
`COc1ccc(N2CC(C(=O)N/N=C/c3ccc(C)cc3)CC2=O)cc1` (stereo not drawn) gave KKLEB tox -26, CF NFkB block 11, Mdm2 MdmX PPI 52*, Peg3 prom inh 31, HSP90 inh 2, LGR2 inh 3, Mdm2 MdmX conf 62* and Full FLuc ctr 53*.
For Cn1cc(/C=N/NC(=O)c2cccc([N+](=O)[O-])c2)c2ccccc21 the results were KKLEB tox -1, CF NFkB block -6, Mdm2 MdmX PPI 61*, Peg3 prom inh 5, HSP90 inh 3, LGR2 inh -36 and Mdm2 MdmX conf -8.
For O=C(O)[C@@H]1[C@@H](CO)[C@@H]2Cn3c(ccc(-c4ccc(F)cc4)c3=O)[C@@H]2N1CCc1ccccc1 the results were LGR2 inh -13.
Screening CCCNC(=O)C[C@@H]1CC[C@@H]2[C@H](COC[C@@H](O)CN2Cc2cccc(F)c2)O1 returned LGR2 inh -1.
Cc1nn(Cc2c(Cl)cccc2Cl)c(Cl)c1/C=C/C(=O)OCC(=O)NCC(F)(F)F was read as KKLEB tox -9, CF NFkB block 12, Mdm2 MdmX PPI 79*, Peg3 prom inh 37, HSP90 inh 2 and Mdm2 MdmX conf 25.
Screening CCCN(C)C[C@@H]1Oc2ncc(Br)cc2C(=O)N([C@H](C)CO)C[C@@H]1C returned LGR2 inh 24.
`C[C@@H]1CN([C@H](C)CO)C(=O)c2cccc(NS(=O)(=O)c3cn(C)cn3)c2O[C@H]1CN(C)Cc1ccc(C(F)(F)F)cc1` gave LGR2 inh 14.
For Cc1ccc(C(=O)O/N=C(\N)Cc2cccs2)c(Cl)c1 the results were KKLEB tox -5, CF NFkB block -24, Mdm2 MdmX PPI 100*, Peg3 prom inh -72, HSP90 inh 2 and Mdm2 MdmX conf 24.
`O=c1cc(-c2ccccc2)oc2c1ccc1ccccc12` gave LGR2 inh -44.
O=C(C[C@H]1CC[C@@H]2[C@H](COC[C@H](O)CN2Cc2cocn2)O1)NCc1cccc(F)c1 was read as LGR2 inh 1.
COc1cc(C=O)ccc1OCCCOc1ccccc1[N+](=O)[O-] was read as KKLEB tox -1, CF NFkB block -15, Mdm2 MdmX PPI -55, Peg3 prom inh -202, HSP90 inh -4 and LGR2 inh -23.
C[C@H]1CN([C@@H](C)CO)C(=O)Cc2cc(NC(=O)C3CC3)ccc2O[C@H]1CN(C)C was read as LGR2 inh 6.
Cc1ccc(-c2cc(C(F)F)n3ncc(C(=O)Nc4c(C)nn(Cc5ccccc5Cl)c4C)c3n2)cc1 was read as KKLEB tox 4, CF NFkB block 42, Mdm2 MdmX PPI 78*, Peg3 prom inh 34, HSP90 inh 2 and Mdm2 MdmX conf 28.
`CO[C@H]1CN(C)C(=O)c2cc(NC(C)=O)ccc2OC[C@H](C)N(Cc2ccccn2)C[C@H]1C` gave LGR2 inh 19.
For Cc1ccc(C(=O)O/N=C(\N)c2ccc(C(F)(F)F)cn2)cc1 the results were KKLEB tox 0, CF NFkB block 2, Mdm2 MdmX PPI 57*, Peg3 prom inh -145, HSP90 inh -1, LGR2 inh -96 and Mdm2 MdmX conf -16.
For Nc1cc(=O)[nH]c(SCCSc2ccccc2F)n1 the results were KKLEB tox 2, CF NFkB block -10, Mdm2 MdmX PPI 36, Peg3 prom inh 22, HSP90 inh 6 and LGR2 inh -2.
For O=C(Nc1ccc(-c2nc3ccccc3[nH]2)cc1)c1ccc2c(c1)OCO2 the results were KKLEB tox -34, CF NFkB block 39, Mdm2 MdmX PPI 90*, Peg3 prom inh 64*, HSP90 inh 0, LGR2 inh -40, Mdm2 MdmX conf 67* and Full FLuc ctr 29.
For COc1ccc2ccccc2c1/C=N/O the results were KKLEB tox -18, CF NFkB block 18, Mdm2 MdmX PPI 18, Peg3 prom inh 6 and HSP90 inh 3.
Cc1noc(C)c1NC(=O)Nc1ccc2c(c1)C(=O)N(C)[C@H]1CC[C@H](CC(=O)N[C@@H]3CCN(Cc4ccccc4)C3)O[C@H]1CO2 was read as LGR2 inh -3.
